Screens from PubChem.
D1 ag = activates the human D1 dopamine receptor; HEK293 T-REx D1 cells, calcium flux, agonist mode; hit rate 1% among 360,000; activation, % at 2 µM; in the data active = activation above about 30%; note: 0% is about no effect
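Tetracycline-induced HEK293 TREx D1 cells, force-coupled to calcium signalling, were dye-loaded with a no-wash calcium kit. Compound was pin-added after a 10 s baseline. Fluorescence was read kinetically at 1 cycle/s for 180 s, with calcium rises flagged as agonism.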
D1 PAM = potentiators of human D1 dopamine receptor | potentiation, % at 10 µM | hit rate 0.036% among 360,000 | P21728 | HEK293 TREx D1 cells, calcium flux, dopamine EC20 potentiation; in the data active = potentiation above about 30%; note: 0% is about no effect
D3 ag = activates the human D3 dopamine receptor; D3R DiscoveRx beta-arrestin cells, luminescence, 90 min; hit rate 0.58% among 410,000; P35462; max activation, %; in the data active = max activation above about 30%; note: 0% is about no effect
Target sequence (P35462 whole entry, looked up): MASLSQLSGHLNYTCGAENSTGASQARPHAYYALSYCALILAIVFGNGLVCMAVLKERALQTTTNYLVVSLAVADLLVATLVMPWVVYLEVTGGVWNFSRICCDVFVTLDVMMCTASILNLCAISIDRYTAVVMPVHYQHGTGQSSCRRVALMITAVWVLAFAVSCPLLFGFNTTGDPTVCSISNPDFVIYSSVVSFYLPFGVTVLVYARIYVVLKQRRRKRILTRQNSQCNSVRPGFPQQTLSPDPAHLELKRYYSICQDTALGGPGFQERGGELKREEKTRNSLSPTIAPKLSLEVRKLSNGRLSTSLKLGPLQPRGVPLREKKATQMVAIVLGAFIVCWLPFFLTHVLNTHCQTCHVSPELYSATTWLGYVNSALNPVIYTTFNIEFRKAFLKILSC
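Cells at 1500/well, incubated overnight, then treated with pinned compounds (dopamine as control) for 90 min at 37 degrees C. DiscoveRx reagent added for 30 - 60 minutes at room temperature; luminescence read.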
D1 antagonist = blocks dopamine activation of the human D1 receptor; activity change, negative = inhibition, % at 10 µM; AID 504652; P21728; HEK293 TREx D1 cells, calcium flux, dopamine EC80; active compounds read low; hit rate 3.2% among 360,000; in the data active = activity change below about -30%; note: % is set by controls: 0 for no effect and ±100 for the full control effect
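Compound effects on dopamine-evoked calcium signalling were measured in tetracycline-induced HEK293 Trex D1 cells. Dopamine at EC80 followed a 180 s compound pre-read, and fluorescence was tracked kinetically for 180 s more.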
D3 antag = D3 dopamine receptor (human) antagonism. P35462. D3R cells, DiscoveRx beta-arrestin luminescence, antagonist mode; active compounds read low. max response, negative = inhibition, %. hit rate 2.5% among 360,000. AID 652054; in the data active = max response below about -50%; inconclusive = no clear call, values can overlap the other calls; note: % is set by controls: 0 for no effect and ±100 for the full control effect
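Cells plated overnight at 1500 cells/well, then exposed to library compounds with dopamine controls for 90 minutes at 37 degrees C. DiscoveRx reagent added for 30–60 minutes at room temperature; luminescence read, quantitative HTS format.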
Active calls of the source: *; ? = inconclusive; / = not tested or not shown. Most compounds without a hit are left out; they make up all but 6% or so of the library.

SMILES | D1 ag | D1 PAM | D3 ag | D1 antagonist | D3 antag
CC(=O)C1=C(C)NC(SCC(=O)Nc2nccs2)=C(C#N)C1c1ccccc1Cl (centres undefined) | 2 | 12 | -4 | -8 | 2
CCS(=O)(=O)c1ccc2oc(SCC(=O)NCCC3=CCCCC3)nc2c1 | 3 | -7 | 11 | -7 | -51*
NCc1cc2c3c(c1)CCCN3CCC2 | 3 | -6 | 10 | -5 | -65*
COc1ccc(/C=C/C(=O)NC2CCS(=O)(=O)C2)cc1 (centres undefined) | 1 | -2 | 1 | -6 | 38
Cc1ccccc1-n1c(Cn2c(=O)sc3ccccc32)nnc1SCC(=O)N1CCOCC1 | 4 | / | 4 | -38* | 5
CNS(=O)(=O)c1cccc(C(=O)Nc2cccnc2)c1 | -2 | -3 | -23 | 1 | -57*
O=C(c1cccs1)N1CCCc2cc(NS(=O)(=O)c3ccc(F)cc3)ccc21 | 17 | 0 | 0 | -11 | /
O=C(OCc1nnc(-c2ccc(Cl)cc2)o1)c1ccc(O)cc1 | 11 | -6 | -4 | -22 | -3
O=C(NCc1ccc(F)cc1)c1ccc(CSCc2cccc(Cl)c2)o1 | 20 | -7 | -6 | -1 | /
CCn1c(O)c(C=Nc2ccccc2)sc1=S | 1 | 4 | -5 | 13 | -27
COc1ccc(C)cc1-n1c(SCC(=O)NCc2ccco2)nc2c([nH]c3ccccc32)c1=O | 0 | -3 | -14 | 8 | /
Cc1cccc(CN(C(=S)Nc2c(C)cccc2C)c2cccnc2)c1 | 7 | -6 | 2 | -33* | 14
O=C(O)c1cc2cc(Cl)ccc2[nH]1 | / | / | -19 | / | 1
O=[N+]([O-])c1cccc(C=Nc2cccc3ccccc23)c1O | 2 | -1 | -16 | 5 | -11
O=C(NCc1cccs1)c1ccc(CSc2nc3ccncc3n2Cc2cccc(F)c2)cc1 | 6 | -4 | -28 | 3 | /
COc1cc2c(=O)c(S(=O)(=O)c3ccc(C)cc3)cn(Cc3cccc(C)c3)c2cc1OC | 15 | 0 | -3 | 8 | /
COc1cccc(Cn2c(CNC(=O)CCc3ccccc3)nc3cccnc32)c1 | 0 | -1 | -3 | 12 | /
CC(=O)Nc1ccc(S(=O)(=O)NCc2ccc(C(=O)NCCN3CCCCCC3)cc2)cc1 | 0 | -1 | -17 | 10 | -53*
Cn1c(-c2ccc(S(=O)(=O)N3CCCC3)cc2)csc1=Nc1ccc(Cl)c(Cl)c1 | -1 | 0 | -3 | -14 | /
CCOCCN(C(=O)c1ccccc1Cl)c1cccc(C)c1C | 0 | -9 | -3 | -38* | -10
Cc1ccc(C(=O)COC(=O)CN2C(=O)C3C4C=CC(C4)C3C2=O)cc1[N+](=O)[O-] (centres undefined) | 13 | 0 | 9 | -15 | -3
CC(NC(=O)c1ccc(N2Cc3ccccc3Oc3ncccc32)s1)c1ccccc1 (centres undefined) | 1 | -4 | -4 | 7 | /
O=C(NC1CCCC1)C1CCCN1S(=O)(=O)c1cccc2cccnc12 (centres undefined) | 1 | -5 | -12 | -34* | -3
COc1cc(OC)cc(C(=O)N2CCN(C3CCN(Cc4ccccc4)CC3)CC2)c1 | 0 | -3 | -6 | -23 | -62*
CN(c1ccc(C(=O)N2CCCCC2)cc1)S(=O)(=O)c1ccccc1 | 17 | 4 | -1 | -36* | 16
SMILES | D1 ag | D1 PAM | D3 ag | D1 antagonist | D3 antag
Nc1c(C(=O)c2ccc(Cl)cc2)sc2nsc(SCCN3CCOCC3)c12 | 103* | -1 | -3 | -25 | 3
O=C(NCc1ccccc1Cl)C1CCCN(c2nc3ccccc3n3cccc23)C1 (centres undefined) | 1 | 1 | 12 | -10 | /
CCN(C(=O)c1nn(C)c2c1CSc1ccccc1-2)c1cccc(C)c1 | 4 | -1 | -7 | 1 | /
COc1ccccc1CCNC(=O)Cn1ccc2cc(S(=O)(=O)N3CCCC3)ccc21 | 7 | -9 | 2 | -31* | -10
Cc1ccc(N(Cc2cccs2)C(=O)COc2ccccc2[N+](=O)[O-])cc1 | 3 | 0 | -6 | 1 | /
COc1cccc(NC(=O)c2oc3ccccc3c2NC(=O)Cc2cccc(C)c2)c1 | 24 | -2 | -8 | -1 | /
CCOc1ccc(NC(=O)COc2ccc(C(=O)NCC3CCCO3)cc2OC)cc1 (centres undefined) | 2 | 12 | 0 | -37* | 11
CCc1nn(CC(=O)NCCc2ccc(Cl)cc2)c(=O)c2cc3c(OC)cccc3n12 | 0 | -3 | -21 | 13 | /
COC(=O)c1cccc(Nc2c(-c3ccc(OC)cc3)nc3nc[nH]n23)c1 | 1 | 0 | 2 | -10 | /
O=C(Nc1nc2ccc(F)cc2s1)c1nc(S(=O)(=O)Cc2ccccc2)ncc1Cl | -1 | -1 | -15 | -9 | /
